# According to the supplement of paper PMC6555819:
# Key:
# Test in all cases: PBM binding z-score (relative to random genomic background probes); higher = stronger binding; sequences stand for … in GC…GCGATTGACAGCGTAGAATGAAGG
# [1] = system: PPARg:RXRa DBDmut IVT, anti-RXR (DBD mutation: RXRa K156A/R161A, NR concentration 270 nM, RXRa partner concentration 90 nM)
# Outline: (§1)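 Random background probes are the reference for binding z-scores. These scores derive from regression-normalized fluorescence on custom Agilent 4×180K protein-binding microarrays incubated 1 h with ligand-free nuclear receptor dimers. Binding was detected with antibodies against each partner (one per run).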
# [2] = system: PPARg:RXRa IVT, anti-PPARg (NR concentration 270 nM, RXRa partner concentration 90 nM)
# Outline: as §1
# [3] = system: PPARg DBDmut:RXRa IVT, anti-PPARg (DBD mutation: PPARg1 K132A/R137A, NR concentration 270 nM, RXRa partner concentration 90 nM)
# Outline: as §1
# [4] = system: PPARg DBDmut IVT, anti-PPARg (DBD mutation: PPARg1 K132A/R137A, NR concentration 270 nM)
# Outline: as §1
# [5] = system: PPARg homodimer (NR concentration 180 nM)
# Outline: as §1
# [6] = system: PXR:RXRa (NR concentration 270 nM, RXRa partner concentration 90 nM)
# Outline: as §1
# [7] = system: PXR homodimer (NR concentration 270 nM)
# Outline: as §1
# [8] = system: RARa:RXR (NR concentration 270 nM, RXRa partner concentration 90 nM)
# Outline: as §1
# [9] = system: RARa homodimer (NR concentration 270 nM)
# Outline: as §1
# [10] = system: RARb:RXRa (NR concentration 270 nM, RXRa partner concentration 90 nM)
# Outline: as §1
# [11] = system: RARb homodimer (NR concentration 270 nM)
# Outline: as §1
# [12] = system: RARg:RXRa (NR concentration 270 nM, RXRa partner concentration 90 nM)
# Outline: as §1
# [13] = system: RARg homodimer (NR concentration 270 nM)
# Outline: as §1
# [14] = system: RXRa DBDmut IVT, anti-RXR (DBD mutation: RXRa K156A/R161A, NR concentration 90 nM)
# Outline: as §1
# [15] = system: RXRa homodimer (NR concentration 180 nM)
# Outline: as §1
# [16] = system: THRa:RXRa (NR concentration 90 nM, RXRa partner concentration 90 nM)
# Outline: as §1
# [17] = system: THRa homodimer (NR concentration 90 nM)
# Outline: as §1
# [18] = system: VDR homodimer (NR concentration 270 nM)
# Outline: as §1
Sequence,PBM binding z-score [1],PBM binding z-score [2],PBM binding z-score [3],PBM binding z-score [4],PBM binding z-score [5],PBM binding z-score [6],PBM binding z-score [7],PBM binding z-score [8],PBM binding z-score [9],PBM binding z-score [10],PBM binding z-score [11],PBM binding z-score [12],PBM binding z-score [13],PBM binding z-score [14],PBM binding z-score [15],PBM binding z-score [16],PBM binding z-score [17],PBM binding z-score [18]
TCTATTAGTGGAAGGGCAACCGACGAGTCCGTTT,2.03,0.68,0.155,-0.147,0.597,0.698,0.821,0.778,0.46,1.59,1.21,0.443,0.673,1.28,0.619,0.13,0.0131,1.3
CAAACTAGCTCAAGAGGTCAAAGTCCGCTTCCCG,0.982,2.06,0.545,0.408,2.37,5.37,1.87,5.13,1.34,3.96,4.52,4.96,4.04,2.4,5.51,3.66,1.72,3.55
TCTATTATTTGATTAGGGCAACCGAAACAGCGGA,2.19,1.39,2.04,2.12,2.2,0.756,2.04,1.17,3.39,0.93,0.742,0.671,0.596,1.27,0.751,0.898,1.07,1.47
AGAATGAGGTTATTAAGATCAGGAAATTGCGGTC,2.71,2.49,1.18,0.481,0.657,1.3,0.566,1.3,0.579,1.42,0.491,1.3,0.9,1.99,1.75,2.06,0.497,1.18
GCTGCTAGGTCAACTGATAGTCAGCTAAAGCTCG,4.86,4.12,0.166,-1.36,0.644,1.05,-0.294,2.13,-0.287,4.09,3.15,4.31,5.07,1.68,2.75,2.74,0.622,0.0089
ACTAGCAGGCCAAGTTCGGGTCACTCAAACAAAG,0.756,1.07,-0.452,-1,1.34,2.55,0.53,3.19,-0.287,2.33,2.96,3.14,2.14,0.623,1.81,3.55,2.61,2.1
CGAGCTAGGTCATTGACAGGACAGTGAATAGTAA,3.51,2.78,0.0808,-0.146,0.918,1.54,0.31,2.18,-0.128,3.66,2.77,4.67,4.49,2.43,2.37,2.7,0.527,1.23
TCTAGCAGGCCAGAGGGTCAGTCAAGAGGTACGG,0.768,0.496,-0.553,-1.25,0.21,0.465,-0.829,0.985,-0.753,1.77,2.16,1.59,1.82,-0.232,1.43,0.734,-0.934,-0.429
CGTTAAAGTTCAAGGTAACGTAACAGAAAGCAGC,0.894,2.08,0.767,0.8,1.94,3.79,2.16,2.94,2.05,4.96,3.54,4.91,5.74,4.35,3.98,2.78,1.23,3.34
GATACAGGGTCAGCTAGAGGCCAAAGTATGGAAA,1.15,2.73,0.457,0.0688,3.56,4.24,0.247,5.28,0.349,4.25,3.52,7.25,5.27,1.21,4.76,3.25,0.447,1.3
CCTTACGGGTCAAGGTGATAGCACGGGTGGTACG,1.85,3.49,-0.115,-0.375,1.63,2.89,-0.103,3.84,0.455,4.11,3.13,4.81,4.64,0.497,5.2,2.94,0.765,0.801
GCTAGCAGGCCAATTGGGTCACTCAATGACGGGC,2.36,3.11,-0.977,-0.884,-0.0833,0.184,-0.704,0.585,-0.664,1.54,1.94,1.01,1.15,-0.58,0.841,1.66,0.0976,-0.328
CCGACTGGGGCATAAGGTTACCGTAAGCCAGCCC,3.14,3.4,-0.802,-1.39,0.271,0.55,-0.911,1.66,-0.61,1.98,1.83,2.05,1.06,-0.367,1.34,2.26,1.13,-0.402
CAAACTAGGTCACCGGAAGGTCAAGGTCCGCATG,8.67,8.88,2.07,0.589,8.45,5.6,1.49,7.28,2.79,5.37,5.77,8.53,7.66,2.03,6.64,4.3,3.53,3.16
